# Records with an inconclusive call do not appear. Where a call stands in place of a potency, no number is given. A number with no mark means an inactive call. Calls of active or inactive are those of the source. Calls come from the whole dose curve; as a rule, active = well fitted curve in the direction sought with a large enough effect; inconclusive = small, poorly fitted or top-dose-only effect, or another doubt; inactive = no such curve, though single readings can be large; an effect the other way counts as inactive or inconclusive.
# Experiments:
# [1] = qHTS Assay for Identifying Gametocytocidal Compounds (AID 743244);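 note: actives lower the fluorescent signal which means gametocytes are killed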; details: P. falciparum 3D7 stage III-V gametocytes, alamarBlue, 72 h; max response: stronger effect = lower value
# Summary of the method: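 P. falciparum 3D7 stage III–V gametocytes (20,000 cells/well) were exposed to compounds for 72 h at 37 °C, 5% CO2. AlamarBlue was then added for 24 h; decreased resorufin fluorescence (Ex 525/Em 598 nm) indicated loss of viability.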
# [2] = P-glycoprotein substrates identified in KB-8-5-11 adenocarcinoma cell line, qHTS therapeutic library screen (AID 1346987); note: nearly all actives have a fitted effect of over 65% in size
# Summary of the method: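 Human cervical adenocarcinoma KB-8-5-11 cells, selected in colchicine to over-express P-gp and assayed without it, were exposed for 72 h to titrated compounds. An ATP-based luminescent viability signal gave AC50.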
# KB-3-1 = experiment: Cytotoxic Profiling of Annotated Libraries Using Quantitative High-Throughput Screening (AID 1296008); details: Five cell lines viability, CellTiter-Glo ATP luminescence, 48-72 h; max response: stronger effect = lower value; note: nearly all actives have a fitted effect of over 60% in size
# Summary of the method: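 Compounds were pin-transferred onto cells and incubated 48 or 72 hr at 37 degree Celsius, 95% humidity. CellTiter-Glo was added, plates sat 10 min at room temperature, then ATP-coupled luminescence was imaged as the viability read-out.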
# astro = experiment: Drug repurposing screens with cells derived from glioblastoma tumor samples (AID 1345199); details: viability, ATP luminescence, 48 h; series mostly up to 45.9 µM; note: nearly all actives have a fitted effect of over 40% in size
# Summary of the method: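 Primary testing used CD133+ neurospheres from four GBM patients, seven concentrations, 48 h exposure and ATP-based viability; confirmation added three slower-growing patient lines.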
# CRL-7250 = normal cell line; experiment: qHTS assay to identify novel small-molecules to repurpose for Merkel cell carcinoma treatment (AID 1296009); details: MCC and control cell lines, CellTiter-Glo viability, 72 h; series mostly up to 92 µM; note: nearly all actives have a fitted effect of over 60% in size
# Summary of the method: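 Luminescence from CellTiter-Glo, read 10 min after addition at room temperature, reported viability following a 72 hr, 37 degree celsius treatment with NPC or MIPE compounds in titration; values normalized to plate controls.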
smiles,measurement,setting,value
CCc1cc(OC)c(C[C@@H](C)N)cc1OC,max response,[1],0.694%
same,Potency,[2],inactive
same,max response,KB-3-1,-13.5%
same,Potency,astro,inactive
CCOc1ccc(C(Nc2ccccn2)c2ccc3ccc(C)nc3c2O)cc1C (stereo not given),Potency,CRL-7250,inactive
CC1=C2CC(C)(C)CC2C(O)C2=C(C1)C(=O)OC2O (stereo not given),Potency,CRL-7250,inactive
CC(=O)OC[C@]12[C@H](OC(C)=O)[C@H](OC(=O)c3ccccc3)[C@@H]3[C@@H](OC(C)=O)[C@]1(OC3(C)C)[C@H](C)C[C@H](OC(C)=O)[C@@H]2OC(=O)c1ccccc1,Potency,CRL-7250,inactive
CC(=O)OCC1OC(O[C@H]2CC[C@@]3(C)C(CC[C@]4(C)C3CC=C3[C@@H]5CC(C)(C)CC[C@]5(C(=O)O)CC[C@]34C)[C@]2(C)CO)C(O)C(O)C1OC1OC(C)C(O)C(OC2OCC(O)C(O)C2O)C1O (stereo not given in full),outcome,CRL-7250,inactive [at 9.27 µM]
CC(C)/C=C1/NC(=O)C(C(C)C)n2c1nc1c(O)cccc1c2=O (stereo not given),Potency,CRL-7250,inactive
COC(=O)C1=C2Nc3ccccc3C23CCN2CCCC(C(C)O)(C1)C23 (stereo not given),Potency,CRL-7250,inactive
C=C1CC/C=C(/CO)C(=O)C[C@@H]2[C@@H]1C[C@@]2(C)COC(C)=O,Potency,CRL-7250,inactive
CCN(CCN(C)C)C(=O)CNCc1cc(C(N)=O)ccn1,Potency,CRL-7250,inactive
COc1cc(/C=C/C(=O)O[C@H]2C[C@@H]3C(C(=O)O)=CO[C@@H](O[C@@H]4O[C@H](CO)[C@@H](O)[C@H](O)[C@H]4O)[C@@H]3[C@H]2C)ccc1O,Potency,CRL-7250,inactive
COc1cc([C@@H](O[C@@H]2O[C@H](CO)[C@@H](O)[C@H](O)[C@H]2O)[C@@H]2CO[C@H](c3ccc(O)c(OC)c3)[C@H]2CO)ccc1O,Potency,CRL-7250,inactive
CC(=O)C1CCC(=O)N1Cc1ccccc1 (stereo not given),Potency,CRL-7250,inactive
C=C1C(=O)O[C@@H]2C[C@H](C)[C@@]3(O)C=C(C(C)=O)[C@]4(CC3C[C@H]12)C(=O)O[C@H]1C[C@@H](C)C(CCC(C)=O)=CC[C@H]14 (stereo not given in full),Potency,CRL-7250,inactive
CC1=CC(=O)CC(C)(C)C1(O)CCC(C)O (stereo not given),Potency,CRL-7250,inactive
CC(C)OC(=O)N1CCC(Oc2ncnc3c2cnn3-c2ccc(S(C)(=O)=O)cc2F)CC1,Potency,CRL-7250,inactive
OC[C@H]1O[C@@H](OC[C@H]2O[C@@H](OCc3ccccc3)[C@H](O)[C@@H](O)[C@@H]2O)[C@H](O)[C@@H](O)[C@@H]1O,Potency,CRL-7250,inactive
C=CC1C(O[C@@H]2O[C@H](CO)[C@@H](O)[C@H](O)[C@H]2O)OC=C(C(=O)OC)C1CC(=O)O (stereo not given in full),Potency,CRL-7250,inactive
CC1(C)CC[C@@]2(C(=O)O[C@@H]3O[C@H](CO)[C@@H](O)[C@H](O)[C@H]3O)C(C1)C1=CCC3[C@@]4(C)CC[C@@H](O[C@@H]5O[C@H](C(=O)O)[C@@H](O[C@@H]6OC[C@@H](O)[C@H](O)[C@H]6O)[C@H](O[C@@H]6OC[C@](O)(CO)[C@H]6O)[C@H]5O)C(C)(C)C4CC[C@@]3(C)[C@]1(C)C[C@H]2O (stereo not given in full),outcome,CRL-7250,inactive [at 9.27 µM]
COc1ccc(CNCc2cccc3ccccc23)cc1,Potency,CRL-7250,inactive
Clc1ncoc1-c1c[nH]c2ccccc12,Potency,CRL-7250,inactive
Nc1ncnc2c1ncn2CCNCCCCCO,Potency,CRL-7250,inactive
C=C(C)[C@@H]1CC[C@](C)(O)[C@@H](OC(=O)c2ccccc2)C1,Potency,CRL-7250,inactive
C[C@H](/C=C/[C@@]1(O)[C@H](C)CC(=O)CC1(C)C)O[C@@H]1O[C@H](CO[C@@H]2OC[C@@H](O)[C@H](O)[C@H]2O)[C@@H](O)[C@H](O)[C@H]1O,Potency,CRL-7250,inactive
CC1(C)CC=C(c2cnc3ccccc3c2)c2cc(C(=O)Nc3ccc(C(=O)O)cc3)ccc21,Potency,CRL-7250,inactive
C1=Cc2ccccc2C(=C2CCN(CCCCc3nn[nH]n3)CC2)c2ccccc21,Potency,CRL-7250,inactive
C/C=C/[C@@H]1C=C[C@@H]2C[C@H](C)CC[C@H]2[C@]1(C)/C(O)=C1/C(=O)[C@@H](CO)N(C)C1=O,Potency,CRL-7250,inactive
CC1(CO)CC[C@]2(C(=O)O[C@@H]3O[C@H](CO)[C@@H](O)[C@H](O)[C@H]3O)CC[C@]3(C)C(=CCC4[C@@]5(C)C[C@H](O)[C@H](O[C@@H]6OC[C@@H](O)[C@H](O)[C@H]6O)[C@@](C)(CO)C5CC[C@]43C)C2C1 (stereo not given in full),outcome,CRL-7250,inactive [at 9.27 µM]
C=CC(C)(O)CC/C=C(\C)C(=O)O[C@@H]1[C@@H](O)[C@H](OC(C)(C=C)CC/C=C(\C)C(=O)O)O[C@H](CO)[C@H]1OC(=O)/C(C)=C/CCC(C)(O)C=C (stereo not given in full),Potency,CRL-7250,inactive
O=C(/C=C/c1ccccc1)OCC1=CC[C@@H]2C(C(=O)O)=CO[C@@H](O[C@@H]3O[C@H](CO)[C@@H](O)[C@H](O)[C@H]3O)[C@H]12,Potency,CRL-7250,inactive
CC1(C)CC[C@]2(C(=O)O)CC[C@]3(C)C(=CCC4[C@@]5(C)C[C@@H](O)[C@H](O)[C@](C)(CO)C5CC[C@]43C)[C@@H]2[C@@H]1O (stereo not given in full),Potency,CRL-7250,inactive
Cc1[nH]cnc1C1CCN(c2nc3cccc4c3n2CCC4=O)CC1,Potency,CRL-7250,inactive
C=C1CC[C@H]2[C@@](C)(CCC(OC3OC(CO)C(O)C(O)C3O)[C@@]2(C)CO)C1C(=O)CC1=CCOC1=O (stereo not given in full),Potency,CRL-7250,inactive
Cc1cc(-c2nncc3c(C(C)(C)C)c(OCc4ncnn4C)nn23)no1,Potency,CRL-7250,inactive
C=C(C(=O)O)C1CC2=C(C)CCCC2(C)C[C@@H]1O (stereo not given in full),Potency,CRL-7250,inactive
CC(=O)/C=C/C1C(C)CC(O[C@@H]2O[C@H](CO)[C@@H](O)[C@H](O)[C@H]2O)CC1(C)C (stereo not given in full),Potency,CRL-7250,inactive
COC(=O)C(C)C1CCC2(C)C(=O)C=CC(C)(O)C2C1O (stereo not given),Potency,CRL-7250,inactive
COc1cccc(C(=O)N2CCN(C(=O)COc3cccc(C)c3)CC2)c1OC,Potency,CRL-7250,inactive
COc1ccc(CCN(C)CCCOc2nsc(-c3ccccc3)n2)cc1OC,Potency,CRL-7250,inactive
N#CC(c1ccnc(OCc2ccc(CN3CCOCC3)cc2)n1)c1nc2ccccc2s1 (stereo not given),Potency,CRL-7250,inactive
O=S(=O)(c1ccccc1)N(CC(F)(F)F)c1ccc(C(O)(C(F)(F)F)C(F)(F)F)cc1,Potency,CRL-7250,inactive
CC(=O)c1[nH]cc(CCC(=O)O)c1CC(=O)O,Potency,CRL-7250,inactive
C=C(C(=O)OC)C1C(O)CC2(C)C(=O)CCC(O)(CO)C2C1O (stereo not given),Potency,CRL-7250,inactive
